# High-throughput results (PubChem)
# Hits are enriched below; roughly 19% of the tested compounds scored in any of these assays.
# Shiga toxin inh: Shiga toxin inhibition. Vero cells, Shiga toxin protein synthesis inhibition reporter. inhibition, % at 38.7 µM. actives 9.2% (n = 290,000). AID 2315; in the data active = inhibition mostly above about 28%, no sharp cut-off; inactive = mostly below about 43%; note: 0% is about no effect
# Pf growth 48h: P. falciparum growth inhibition at 48 hours (one generation); P. falciparum luciferase growth in erythrocytes, 48 h; Potency, µM (titrated, usually from 28.7 µM), without a hit: at the top dose activity change, negative = inhibition, hits mostly inhibitors; actives 5.9% (n = 310,000); note: potency is the fitted concentration of half-maximal effect; % is set by controls: 0 for no effect and ±100 for the full control effect
#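 Cell-based growth assay: transgenic P. falciparum expressing firefly luciferase, cultured in red cells within RPMI 1640 containing 0.5% w/v Albumax, 24 mM bicarbonate and gentamycin. A drop in luciferase activity indicates inhibition.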
# AMA1-RON2 inh: inhibitors of Plasmodium falciparum AMA1-RON2 interaction; AlphaScreen AMA1-biotinylated RON2 peptide binding; actives 0.2% (n = 360,000); Potency, µM (top dose mostly 58.2 µM), inactives show top-dose activity change, negative = inhibition, most hits filed as inhibitors;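 note: potency is the fitted concentration of half-maximal effect; 0% = vehicle wells and -100% = peptide control; nearly all actives have a fitted effect of over 45% in size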
#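 AMA1 (3D7) with his tag at 25 nM final met compounds first, then biotinylated RON2 peptide at 25 nM; detection used donor plus acceptor beads, 10 µg/mL apiece, read by AlphaScreen after 30 min at room temperature.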
# Pf growth 96h: inhibits malaria parasite growth, 96 h. P. falciparum luciferase reporter growth, 96 h. Potency, µM (doses to about 28.7 µM), inactives show at the highest dose activity change, negative = inhibition, most hits filed as inhibitors. actives 6.9% (n = 320,000); note: potency is the fitted concentration of half-maximal effect; % is set by controls: 0 for no effect and ±100 for the full control effect
#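 Cell-based qHTS: luciferase-tagged P. falciparum in erythrocytes (2% hematocrit, 0.05% parasitemia final) incubated with compounds for 96 hours, 37 C, 5% CO2; luciferase detection reagent then added and luminescence measured.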
# Cycloheximide cs: counter-screen for Shiga toxin inhibitors: cycloheximide protein synthesis inhibition. cell reporter, cycloheximide protein synthesis inhibition counterscreen. max response, %. actives 12% (n = 300,000). AID 2314; in the data active = max response mostly above about 13%, no sharp cut-off; inactive = mostly below about 14%; note: read at 38.3 µM for the half of the compounds with a filed dose; 0% is about no effect
# SARS PLpro yeast: SARS-CoV PLP inhibition in yeast | S. cerevisiae expressing SARS-CoV PLpro, growth rescue | Potency, µM (top dose mostly 32.9 µM), for the others: at the highest dose activity, positive = growth rescue, usual class: activators | actives 0.19% (n = 330,000); calls by dose curve; note: potency is the fitted concentration of half-maximal effect; 0% is about no effect; nearly all actives have a fitted effect of over 55% in size
# * hit, by the source's call; u = inconclusive; x = no result given. Unless noted, calls come from the whole dose curve; as a rule, active = well fitted curve in the direction sought with a large enough effect; inconclusive = small, poorly fitted or top-dose-only effect, or another doubt; inactive = no such curve, though single readings can be large; an effect the other way counts as inactive or inconclusive.
SMILES,Shiga toxin inh,Pf growth 48h,AMA1-RON2 inh,Pf growth 96h,Cycloheximide cs,SARS PLpro yeast
COc1ccc(/C=N\NS(=O)(=O)c2ccc(Cl)cc2)cc1COc1ccccc1[N+](=O)[O-],-1,-30%,-8%,-10%,-1,2%
CCc1ccccc1-n1nnnc1SCC(=O)Nc1cc(C)on1,7,-22%,3%,9.3µM*,6,1%
COc1ccc(-n2c(=O)cc(N3CCN(c4ccccc4)CC3)[nH]c2=O)cc1,-12,3%,-18%,u,60*,-4%
Cn1c(SCC(=O)N2CCCCC2)nc2cccnc21,18,30%,-1%,13µM*,-1,0%
C[n+]1ccc(C(=O)NCCC[N+](C)(C)C)cc1/C=N/O,20,9%,-3%,1%,-2,-1%
Cc1cccc(NC(=S)NC(=O)C2CC2)c1,35*,-13%,x,u,45*,25%
COC(=O)C1=C(C)N(Cc2ccccc2)C(=NCCc2c[nH]c3ccccc23)N[C@H]1c1cccc(C(F)(F)F)c1,6,u,-25%,13µM*,-2,1%
CCN(CC(=O)NC(C)(C)C)C(=O)CCl,-6,12µM*,4%,u,-2,7%
O=C(Nc1ccc([N+](=O)[O-])cc1)Nc1nc(-c2ccc(Cl)s2)cs1,20,1.9µM*,0%,u,3,-16%
COc1ccc(/C=C(/NC(=O)c2cccc([N+](=O)[O-])c2)C(=O)O)cc1,-10,7%,-9%,273%,-3,2%
CCOC(=O)c1cc2c(ccn2-c2ccc(F)cc2)n1CC(=O)NC(C)(C)C,-3,u,x,-28%,-2,-1%
O=C(Cn1nc(CNc2ccc(Cl)cc2)[n+]2c1CCCCC2)c1ccc(Br)cc1,-16,0.93µM*,-17%,u,-6,-28%
FC(F)(F)c1cc(-c2ccc3c(c2)OCO3)nc(NCc2ccco2)n1,2,17%,6%,3%,17,-6%
C=CCNC(=O)C(=O)N/N=C/c1ccco1,-4,6%,20%,u,-6,-27%
O=C1C2CC=CCC2C(=O)N1Cc1ccccc1 (stereo not given),4,19%,5%,-11%,-3,-3%
O=C1CC(N2CCc3ccccc32)C(=O)N1c1ccccc1 (stereo not given),73*,8%,-15%,22%,33,1%
CCN(CC)CCNC(=O)c1ccccn1,-11,-17%,15%,-25%,-1,3%
O=C(Nc1nncs1)c1cccc(S(=O)(=O)N2CCc3ccccc32)c1,-12,10%,13%,18%,-3,0%
N#Cc1c(-c2ccccc2)cc2nc3ccccc3n2c1N,0,-14%,10%,u,24*,-15%
Cc1ccc(-c2nsc3c(N4CCC(C(N)=O)CC4)ncnc23)cc1,52*,149%,-8%,u,33*,1%
O=C(CNS(=O)(=O)c1ccc(Br)s1)N1CCC(N2CCCCC2)CC1,-7,18%,11%,40%,-1,-1%
CS(=O)(=O)c1ccccc1-c1nc(-c2ccc([N+](=O)[O-])cc2)no1,14,u,-10%,15%,5,2%
COc1cccc(/C=N/Nc2ncnc3c2[nH]c2ccc(C)cc23)c1OC,23,u,-21%,u,1,-3%
O=C(NNc1nc(-c2ccc(Cl)cc2)cs1)c1ccco1,41*,12µM*,54%,u,39*,-30%
Nc1ccccc1-c1nnc(-c2ccc(-c3ccccc3)cc2)o1,43*,x,12%,-52%,47*,-1%
CSc1ncccc1C(=O)Nc1cccc(S(=O)(=O)N2CCCCC2)c1,x,12µM*,-7%,10µM*,x,0%
COc1cc(C(=O)N2CCCC(c3cc(C(=O)NCc4ccc(F)cc4)no3)C2)cc(OC)c1C (stereo not given),x,x,-14%,x,x,x
O=C(N/N=C/c1ccccc1Cl)c1n[nH]c2c1CCCC2,54*,-15%,11%,5%,92*,-18%
